# From PubChem BioAssay
# Only some compounds are listed: those with a hit (about 1.4% of all), similar ones and a draw of the others.
# ALOX12 inh – ALOX12 (human) lipoxygenase inhibition | AID 1671190 | Potency, µM (highest dose often 108 µM), hits mostly inhibitors | P18054 | purified 12hLO, xylenol orange hydroperoxide absorbance | hit rate 1.1% among 580,000
#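 Hydroperoxide product was detected by ferrous iron/xylenol orange as the 573 to 405 nm absorbance ratio. Arachidonic acid at 40 uM (final) was turned over for 30 min at room temperature by 150 nM human 12hLO, pH 7.0 Hepes buffer, after 15 min compound preincubation.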
# MmCpn inh – inhibitors of Methanococcus maripaludis chaperonin TRiC (MmCpn); hit rate 0.031% among 330,000; purified Mm-Cpn ATPase, ADP Transcreener TR-FRET; Potency, µM (top dose mostly 76.9 µM), hits mostly inhibitors; AID 504842; further: nearly all actives have a fitted effect of over 80% in size
#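 Eu-cryptate anti-ADP/ADP-d2 competition gives a ratio inversely related to ADP. Enzyme at 25 nM was pre-exposed to compound for 10 min, then given 10 uM ATP for 30 min, 37°C throughout.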
# CCT modulator – cytosolic chaperonin activity modulation. purified chaperonin ATPase assay, HTRF ADP detection, 30 min. activity change, % (test concentration not listed), hits read low. hit rate 0.3% among 360,000. AID 651819; in the data active means activity change below about -30%
#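 TRiC (40 or 20 nM final, by batch activity) in 30 mM Tris pH 7.4, 100 mM KCl, 5 mM MgCl2, 1 mM DTT was treated with compound at 76 uM single dose, then 10 uM ATP, 30 min at 37 °C. ADP was read by HTRF Transcreener.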
# PINK1 expr mod – changes PINK1 expression; PINK1 immunofluorescence, high-content cytometry, 24 h; Potency, µM (highest dose often 76.6 µM), most hits filed as activators; hit rate 0.2% among 410,000; AID 624263; active means well fitted activation curve with a large enough effect; inconclusive means small, poorly fitted or top-dose-only effect; cell line not stated here; further: nearly all actives have a fitted effect of over 65% in size
#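 Stable cell line treated 24 h with compounds at 5 concentrations (CCCP controls), then fixed and immunostained for PINK1 plus nuclear and cell stains; PINK1 immunofluorescence quantified by laser-scanning microplate cytometry.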
# p53 reactivation – mutant p53 re-activation in reporter cells | Potency, µM (doses to about 92.2 µM), most hits filed as activators | hit rate 0.063% among 320,000 | H1299 p53-A138V BP100-luciferase reporter, luminescence, 24 h; further: nearly all actives have a fitted effect of over 45% in size
#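 p53-null H1299 cells stably carrying temperature-sensitive p53-A138V and a BP100-luciferase reporter were pinned with compounds (4-point, 1:5 series) and held 24 hrs at 37 deg C. Luminescence was read 10 min after detection reagent.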
# S-ASM inh – inhibitors of human secretory acid sphingomyelinase; hit rate 0.006% among 340,000; placental ASM, HMU-PC fluorogenic substrate, 60 min; Potency, µM (titrated, usually from 57.5 µM), usual class: inhibitors; AID 504937
# Target sequence (P17405 47-631 limits assumed): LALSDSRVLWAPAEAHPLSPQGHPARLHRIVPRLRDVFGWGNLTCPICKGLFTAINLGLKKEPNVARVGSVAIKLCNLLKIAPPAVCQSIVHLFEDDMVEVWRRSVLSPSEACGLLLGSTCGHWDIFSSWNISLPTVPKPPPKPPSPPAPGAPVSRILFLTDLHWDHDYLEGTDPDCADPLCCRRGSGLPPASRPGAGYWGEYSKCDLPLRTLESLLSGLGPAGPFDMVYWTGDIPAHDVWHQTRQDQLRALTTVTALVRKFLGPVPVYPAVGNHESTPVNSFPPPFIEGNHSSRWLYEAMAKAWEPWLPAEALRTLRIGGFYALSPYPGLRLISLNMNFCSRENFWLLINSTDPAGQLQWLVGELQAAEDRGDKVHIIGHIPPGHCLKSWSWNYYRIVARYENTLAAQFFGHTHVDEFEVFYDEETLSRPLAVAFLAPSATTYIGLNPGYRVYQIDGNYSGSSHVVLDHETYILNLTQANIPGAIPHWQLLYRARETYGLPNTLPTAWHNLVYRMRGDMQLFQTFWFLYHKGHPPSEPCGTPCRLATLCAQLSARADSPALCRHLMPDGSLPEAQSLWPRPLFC
#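 HMU-PC0 cleavage (9 uM final) by human placental ASM, 60 min at 37 °C following 10 min compound exposure at RT; stopped at pH 10, fluorescence Ex 386/Em 447 nm.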
# Hits are given with their value; n = inactive; u = inconclusive; x = no result given; ! = not confirmed by another sample; [ ] = remark or other dose. Unless noted, the call rests on the fitted dose curve; in most records, active means well fitted curve in the direction sought with a large enough effect; inconclusive means small, poorly fitted or top-dose-only effect, or another doubt; inactive means no such curve, though single readings can be large; an effect the other way counts as inactive or inconclusive.
SMILES,ALOX12 inh,MmCpn inh,CCT modulator,PINK1 expr mod,p53 reactivation,S-ASM inh
NC(=O)C1CCN(C(=O)CN2C(=O)c3ccccc3S2(=O)=O)CC1,n,n,-41,n,n,n
O=C(O)Cc1ccc(S(=O)(=O)Cc2ccccc2)cc1,1µM,x,x,x,x,x
Cc1cc(C)nc(N/N=C/c2sccc2C)n1,n,n,n,n,n,n
CSc1nsc(SC)c1C(=O)NC(=O)Nc1cccnc1,n,n,-42,n,n,n
Cn1cccc1/C=N/N1CCN(Cc2ccccc2)CC1,u,n,n,n,n,n
COc1ncccc1-c1nnn(-c2ccccc2Br)n1,28µM,x,n,n,x,n
Cc1ccc(-c2ccnc(=S)[nH]2)cc1,n,n,n,n,n,n
Cc1ccc(S(=O)(=O)Nc2ccc3c(c2)C(=O)N([C@H](C)CO)C[C@H](C)[C@@H](CN(C)C(=O)NC2CCCCC2)OCCCC[C@@H](C)O3)cc1,u,x,n,n,x,x
C=CCn1c(SCC(=O)Nc2cc(C)on2)nc2sc3c(c2c1=O)CCCC3,n,n,-65,n,n,n
CN(C)S(=O)(=O)c1cccc(NC(=S)N/N=C/c2cc(Br)ccc2O)c1,28µM,n,n,u,u,n
CN(Cc1cc(Cl)cc(Cl)c1O)Cc1c(O)ccc2ccccc12,u,x,n,n,x,n
S=c1sc2c(s1)SC1c3ccccc3CC1S2 (configuration not stated),16µM,x,x,x,x,x
COc1ccc(CCNC(=S)NCc2ccc(Cl)c(Cl)c2)cc1OC,45µM,n,n,n,n,n
CCOc1ccc(CN(C)CC(=O)NC(=O)NCc2ccccc2)cc1,n,x,x,x,x,x
O=C(OCC12CC3CC(CC(C3)C1)C2)c1cc([N+](=O)[O-])cc([N+](=O)[O-])c1,n,x,x,x,x,x
O=c1[nH]c(=O)c2nc(-c3ccc(Cl)cc3)cnc2[nH]1,u,n,n,n,n,n
CCNc1nc(-c2ccc(NC(C)=O)cc2)cs1,28µM,x,x,x,x,x
CCOC(=O)c1cc(-c2ccccc2)sc1NC(=O)C(C)C,n,n,n,n,n,n
COc1cccc(N=Nc2ccc3cccnc3c2O)c1,u,u,n,n,35.5µM,n
Cc1noc2c(N3CCN(Cc4ccccc4)CC3)cc(-c3cccnc3)nc12,n,x,x,x,x,x
FC(F)(F)c1ccc(/C=N/Nc2ccc(Cl)cc2)cc1,7.1µM,x,x,x,x,x
CCC(=O)N1CCc2cc(S(=O)(=O)CCC(=O)NCc3cccc(OC)c3)ccc21,n,n,-66,n,n,n
NCCc1ccc(O)c(O)c1,2.8µM!,n[15.4 µM],n,n,n,n
Nc1nccnc1C(=O)Nc1ccc2ccccc2n1,10µM,x,x,x,x,x
CCCC[C@@H]1CNC(=O)C(=O)N1CC1CCCCC1,n,x,n,n,x,x
SMILES,ALOX12 inh,MmCpn inh,CCT modulator,PINK1 expr mod,p53 reactivation,S-ASM inh
CC1=C(C(=O)Nc2ccccc2)C(c2cccc(Cl)c2)n2ncc(C(=O)Nc3cccc(C)c3)c2N1 (configuration not stated),n,x,x,x,x,x
C=CCN(CC=C)Cc1cc(=O)oc2ccc3ccccc3c12,u,x,n,n,x,x
O=C(CSc1nc2ccccc2o1)Nc1cc(Cl)cc(Cl)c1,n,x,x,x,x,x
Cc1ccc(Cn2c(/C=C/c3ccco3)nc3ccccc32)cc1,16µM,n,n,n,u,n
COC(=O)C1CCN(Cc2cc(=O)oc3cc(-c4ccccc4)c(O)cc23)CC1,n,x,x,x,x,x
Cc1cc(C)n(CC(=O)Nc2cccc(C(F)(F)F)c2)n1,n,n,n,n,n,n
